High-throughput results from PubChem.
TAG inh – triacylglycerol accumulation inhibition; H9c2 cells, Nile Red lipid (TAG) fluorescence; cells loaded with 200 µM oleic acid; inhibition, % at 12.5 µM; 230,000 compounds, 0.66% hits;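 active = pattern-corrected inhibition of lipid staining of at least 50% with the nuclear-stain viability signal not falling by more than 50%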;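 note: 0% = DMSO wells and 100% = triacsin C control wells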
CRFR2-BP antag – antagonists of CRF-binding protein/CRF-R2 receptor complex; HEK293 CRF-R2/CRF-BP, CRF-induced calcium fluorescence; inhibition, % at 11.8 µM; 350,000 compounds, 0.59% hits; AID 588475;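 active = inhibition of the ligand-induced calcium signal above about 50% at the single tested concentration, limit read from the data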
hiPSC survival – increases survival of single human iPS cells; survival enhancement, % at 20 µM; hiPSC single-cell survival, ATPlite luminescence; 100% = ROCK inhibitor wells, 0% = DMSO; 360,000 compounds, 0.044% hits; in the data active = survival enhancement above about 18%;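 note: cells exposed to compounds for 16 hours before the ATP read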
CRFR2-BP ag – agonists of human CRF-binding protein/CRF-R2 receptor complex; AID 588473; HEK293 CRF-R2/CRF-BP, calcium dye fluorescence (FLIPR); percent of saturating CRF peptide response; activation, % at 13.2 µM; 350,000 compounds, 0.46% hits;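 active = activation of at least 50%, plus an integration ratio under a set limit after plate pattern correction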;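 note: plate controls were neutral control wells without compound for no effect and CRF at EC100 for full effect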
SKN-1 block – inhibitors of C. elegans SKN-1; C. elegans VP596 Pgst-4::GFP/RFP ratio, acrylamide-induced, 24 h; inhibition, % at 21.8 µM; 360,000 compounds, 0.49% hits;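 active = interference check ratio from 0.5 to 1.5 plus GFP to RFP signal ratio inhibition reaching or exceeding a fixed threshold, cut at about 30% in these data, passing the limit was not always enough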
Cardio protect – protects H9c2 cardiomyocytes from peroxide injury; protection from H2O2 cell death, % at 20 µM; 360,000 compounds, 0.63% hits; H2O2 injury protection, ATPLite, 2 h; AID 588492;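 active = compounds giving at least 50% protection of heart cells from peroxide-induced death in the single-dose screen, raw or plate-pattern-corrected value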;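 note: 0% = DMSO wells with peroxide and 100% = DMSO wells without peroxide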
* marks the source's active call; other numbers are inactive results; · = not tested or not shown. An excerpt weighted towards active compounds, which were near 2.5% of everything screened.

SMILES	TAG inh	CRFR2-BP antag	hiPSC survival	CRFR2-BP ag	SKN-1 block	Cardio protect
Oc1ccc2ccccc2c1N=Nc1ccc(F)cc1	57.8*	0.1	-0.8	-3.6	66.4	-9.7
COc1ccc(OC)c(S(=O)(=O)NC(=O)C2(C)CCN2C(=O)Cc2ccccc2Cl)c1 (stereo not drawn)	-5.2	·	-1.5	·	14.3	-0.8
COC(=O)[C@@]12C[C@@H](CC(=O)N3CCN(C(=O)C4CC4)CC3)C(=O)N(Cc3ccccc3)C1=CCC(C)(C)C2	·	·	·	·	15.3	·
COc1ccc(OC)c(NC(=O)CSc2ncnc3c2cnn3-c2ccccc2Cl)c1	-126.9	55.8*	-3.5	-0.3	8.6	-28.9
CCC/C(O)=C1\C(=O)CC(C)(C)CC1=Nc1ccccc1O	-7.6	6.5	-0.8	-1.4	-3.6	-9.9
CCOC(=O)c1ccc(NC(=S)N2CCSC2c2ccc(Cl)cc2)cc1 (stereo not drawn)	·	-105.6	2.0	120.4*	-4.3	-17.7
COc1cc2c(cc1OC)[C@@H](NC(=O)CCc1ccccc1)[C@H](OCc1ccccc1)C2	5.1	23.1	2.3	-5.3	35.4*	20.1
O=C(COC(=O)c1ccc([N+](=O)[O-])s1)Nc1ccc(Cl)cn1	·	-2.4	-0.5	1.8	3.8	54.8*
c1ccc(-c2cc3c(N4CCCC4)ncnc3s2)cc1	-4.2	15.2	-2.5	-1.2	-9.7	7.5
Cn1nnnc1Sc1ncnc2scc(-c3cccc(Br)c3)c12	67.5*	8.9	-3.0	-1.4	5.8	-18.9
O=C1C=CC(=O)c2c(O)c(N3CCN(CCOCCO)CC3)c(Br)c(O)c21	100.7*	1.0	6.2	2.5	47.5*	-14.3
Cc1cccc(N(CC(=O)NCc2ccco2)S(=O)(=O)c2ccccc2)c1	-0.1	-6.5	10.7	0.0	-0.8	1.3
COc1ccc(-c2cc(-c3ccccc3)nc(SC(C)C(=O)O)c2C#N)cc1 (stereo not drawn)	-2.8	34.1	1.4	-5.5	6.0	-0.1
O=C1S/C(=C\c2ccc(N3CCOCC3)o2)C(=O)N1Cc1ccc(F)cc1	·	-9.4	0.5	31.7	-6.5	-9.2
COc1cc(OC)cc(C(=O)Nc2ccc(C(=O)Nc3ccccc3OC)cc2)c1	-6.7	-9.4	-0.7	-0.1	-10.9	51.1*
COc1cc(NC(=O)c2ccccc2)c(OC)cc1NC(=O)CN1CCN(c2ccccn2)CC1	12.8	-34.0	-0.6	3.5	2.0	50.5*
C=CCc1cccc(/C=N/NC(=O)CCCNc2ccc(C)cc2)c1O	4.2	-56.3	0.1	0.5	-6.2	49.4
CC(=O)Nc1ccc(NC(=O)C(C)Sc2n[nH]c(=O)n2Cc2ccccc2)cc1 (stereo not drawn)	·	2.1	-0.1	-0.2	8.2	0.1
COc1ccc2[nH]c3c(c2c1)CCN1C(=O)C(CC(=O)NCC24CC5CC(CC(C5)C2)C4)C[C@H](C(=O)N2CCCCC2)[C@@]31C (stereo partly drawn)	41.2	10.1	0.1	1.6	14.8	-7.4
Cc1ccc(-c2c(C)nn3c(N4CCOCC4)cc(C)nc23)cc1	·	2.6	-0.3	0.4	35.3*	-1.2
CNc1ccccc(C(=O)/C=C/c2ccccc2OC)c1=O	·	-5.2	-1.5	0.0	14.1	51.2*
Cc1ccc(C(=O)CSC2=C(C#N)C(c3ccco3)CC(=O)N2)c(C)c1 (stereo not drawn)	-15.9	-58.3	5.1	56.8*	-12.6	-0.9
Cc1ccc2occ(/C=N/NC(=O)c3ccccc3O)c(=O)c2c1	2.9	-13.9	-0.3	1.3	6.2	4.0
O=c1cc(-c2ccncc2)oc2c1ccc1ccccc12	12.2	-5.0	-0.7	-1.1	11.7	66.5*
CC(C)N1CCC(C)(C(=O)Nc2ccc(Cl)c(Cl)c2)C1 (stereo not drawn)	5.3	·	-2.6	·	-8.2	4.7
O=C(CNC(=O)/C=C/c1ccco1)N=Nc1c(O)[nH]c2ccccc12	·	-8.0	-0.5	-1.4	17.3	2.0
O=C(Nc1scc(-c2ccc(Br)cc2)c1C(=O)O)c1ccccc1F	-10.9	56.4*	-0.1	-0.2	8.8	-0.4
CC1(C(=O)NCc2ccccc2Br)CCN1Cc1ccc(-c2ccccn2)cc1 (stereo not drawn)	-9.3	·	0.0	·	4.3	-22.4
C(=N\Nc1nc(-c2ccccc2)cs1)/c1ccco1	·	-6.1	0.4	1.1	47.4*	0.6
CC1(C2CC2)NC(=O)N(CC(=O)NCc2ccc(Cl)cc2Cl)C1=O (stereo not drawn)	7.0	-3.6	-0.4	-0.7	-7.4	3.7
